Drawing on PubChem BioAssay (NCI), this text covers growth for 13 molecules.

Test systems include SR leukemia; RPMI-8226 leukemia; OVCAR-8 ovarian; OVCAR-5 ovarian; OVCAR-4 ovarian; SK-OV-3 ovarian; IGROV1 ovarian; OVCAR-3 ovarian; HS 578T breast; NCI/ADR-RES ovarian.
Common to all, as to test: NCI-60 one-dose screen, 48 h (100 = growth as untreated, 0 = no growth, -100 = all killed)
Details in all cases: 10 µM unless noted

Molecules are shown by their SMILES. Compounds without any hit were thinned out: in the full panel of roughly 83,000, 20% have a hit.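 Single-concentration screen, 48 h exposure, 96-well plates. Endpoint: percent growth. Below 10 = active.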 Values without a mark were called inactive. Activity calls are given as the source filed them.

`CCN1C(=S)N(c2ccccc2)C2NC(=S)N(/N=C/C=C/c3ccccc3OC)C21` (stereo not given): the growth is 8.81% (active) with SR leukemia; 13.3% in the assay on RPMI-8226 leukemia; 1.79% (active) in the assay on OVCAR-8 ovarian; 28.7% in the assay on OVCAR-5 ovarian; 45% with OVCAR-4 ovarian; 30.5% with SK-OV-3 ovarian. For the same molecule, the growth in the assay with IGROV1 ovarian was 23.8%; in the assay with OVCAR-3 ovarian, 2.96% (active); in the assay with HS 578T breast it was 9.64% (active); in the assay on NCI/ADR-RES ovarian it was 4.46% (active).
On to `CC/C(=C(/c1ccc(Cl)cc1)c1ccc(OCCN(C)C)cc1)c1ccc(Cl)cc1`, for which the growth with SR leukemia is -6.88% (active); with RPMI-8226 leukemia it was 32.8%; in the assay with OVCAR-8 ovarian, 75.1%; in the assay with OVCAR-5 ovarian, 83.9%; with OVCAR-4 ovarian, 78%; with SK-OV-3 ovarian, 90%. Also, the growth was 72.5% in the assay with IGROV1 ovarian, 65% with OVCAR-3 ovarian, 75.1% with HS 578T breast and 74.8% with NCI/ADR-RES ovarian.
Regarding `NC(=O)c1cccc(-n2ccc3cc(NC(=O)c4ccc(N5CCOCC5)c(C(F)(F)F)c4)ccc32)n1`, the growth with SR leukemia is 26.5%; in the assay with RPMI-8226 leukemia it was 12.2%; with OVCAR-8 ovarian, 31.9%; in the assay on OVCAR-5 ovarian, 70.1%; in the assay on OVCAR-4 ovarian it was 47%; with SK-OV-3 ovarian, 43.3%. Moreover, the growth in the assay with IGROV1 ovarian was 74.8%; in the assay with OVCAR-3 ovarian it was 48.7%; with HS 578T breast, 14%; in the assay on NCI/ADR-RES ovarian it was 66.1%.
`CSc1nc2ccccc2cc1/C=C1/C=C(c2ccccc2)NC1=O`: the growth in the assay on SR leukemia is 27.4%; in the assay on RPMI-8226 leukemia, 81.9%; in the assay with OVCAR-8 ovarian it was 82.5%; in the assay with OVCAR-5 ovarian, 99.5%; with OVCAR-4 ovarian, 84.7%; in the assay with SK-OV-3 ovarian, 85.1%. Also, the growth in the assay on IGROV1 ovarian was 79.4%; in the assay on OVCAR-3 ovarian, 71.7%; with HS 578T breast, 80%; in the assay with NCI/ADR-RES ovarian, 76.2%.
Turning to `Cn1cc(C(=O)c2nc(-c3c[nH]c4ccccc34)no2)c2cc(F)ccc21`, the growth in the assay with SR leukemia was 11.2%; in the assay with RPMI-8226 leukemia it was 37.5%; with OVCAR-8 ovarian, 49.3%; in the assay on OVCAR-5 ovarian it was 68.3%; in the assay on OVCAR-4 ovarian it was 69.8%; in the assay with SK-OV-3 ovarian, 43.3%. Besides, the growth is 32.5% in the assay with IGROV1 ovarian, 0.717% (active) with OVCAR-3 ovarian, 44.8% with HS 578T breast and 36.5% in the assay with NCI/ADR-RES ovarian.
Regarding `COc1ccc(/C=N/NC(=O)c2ccc(-n3cc(-c4ccccc4)nn3)cc2)cc1OC`, the growth with SR leukemia was 111%; with RPMI-8226 leukemia, 61.8%; in the assay with OVCAR-8 ovarian it was 99%; in the assay with OVCAR-5 ovarian, 97.9%; with OVCAR-4 ovarian, 106%; in the assay on SK-OV-3 ovarian, 99.3%. Also, the growth is 95.6% in the assay with IGROV1 ovarian, 129% in the assay on OVCAR-3 ovarian, 103% in the assay with HS 578T breast and 101% in the assay with NCI/ADR-RES ovarian.
As for `COCCNC(=O)Nc1ccc2nc(-c3cccs3)c(-c3cccs3)nc2c1`, the growth is 67% with SR leukemia; 92.1% with RPMI-8226 leukemia; 93.4% with OVCAR-8 ovarian; 87.9% in the assay on OVCAR-5 ovarian; 98.2% in the assay with OVCAR-4 ovarian; 98.8% in the assay with SK-OV-3 ovarian. In addition, the growth with IGROV1 ovarian was 89%; with OVCAR-3 ovarian it was 106%; in the assay with HS 578T breast, 93.6%; in the assay on NCI/ADR-RES ovarian, 90.1%.
As for `CCOC(=O)c1c2c(n3cccc(F)c13)C(=O)c1ncccc1C2=O`, the growth is 20.5% in the assay on SR leukemia; 37.5% with RPMI-8226 leukemia; 19.3% in the assay with OVCAR-8 ovarian; 44.3% in the assay on OVCAR-5 ovarian; 24.4% in the assay with OVCAR-4 ovarian; -4.82% (active) in the assay on SK-OV-3 ovarian. Moreover, the growth in the assay on IGROV1 ovarian was 34.4%; in the assay with OVCAR-3 ovarian, -11.1% (active); in the assay with HS 578T breast it was 31.5%; in the assay with NCI/ADR-RES ovarian it was 18.7%.
For `CC(C)c1ccc(C(=O)Nc2sc3c(c2C(N)=O)CCC(=O)C3)cc1`, the growth in the assay on SR leukemia was 0.332% (active); in the assay on RPMI-8226 leukemia, -37.1% (active); in the assay with OVCAR-8 ovarian it was 11%; in the assay on OVCAR-5 ovarian it was 8.42% (active); in the assay on OVCAR-4 ovarian, -85.4% (active); in the assay on SK-OV-3 ovarian it was 25.8%. Also, the growth in the assay on IGROV1 ovarian was 9.75% (active); in the assay with OVCAR-3 ovarian, -35.7% (active); with HS 578T breast it was -4.09% (active); in the assay with NCI/ADR-RES ovarian it was 1.35% (active).
For the molecule `CCCCCOC(=O)c1c(C)[nH]c(/C=C2\N=C(c3ccc[nH]3)C=C2OC)c1C`, the growth in the assay with SR leukemia was -30% (active); in the assay with RPMI-8226 leukemia, -43.6% (active); with OVCAR-8 ovarian, 7.42% (active); with OVCAR-5 ovarian it was -47.1% (active); in the assay with OVCAR-4 ovarian, -7.23% (active); in the assay on SK-OV-3 ovarian, 8.75% (active). In addition, the growth in the assay on IGROV1 ovarian was -14.1% (active); in the assay with OVCAR-3 ovarian, -52.4% (active); in the assay on HS 578T breast, -23.5% (active); in the assay with NCI/ADR-RES ovarian it was 5.69% (active).
As to `O=C(N(c1ccccc1)c1ccccc1)n1cc(I)c2nc(Cl)nc(Cl)c21`, the growth with SR leukemia is 18.9%; in the assay with RPMI-8226 leukemia, 0.0387% (active); in the assay on OVCAR-8 ovarian, 22.6%; with OVCAR-5 ovarian it was 63.7%; with OVCAR-4 ovarian it was 68.4%; in the assay with SK-OV-3 ovarian, 60.9%. Moreover, the growth in the assay on IGROV1 ovarian was 61.8%; in the assay with OVCAR-3 ovarian, 25.8%; in the assay with HS 578T breast, 39.1%; in the assay on NCI/ADR-RES ovarian, 42.4%.
On to `O=C(O)c1cn(C2CC2)c2cc(N3CCN(Cc4ccc5ccccc5c4O)CC3)c(F)cc2c1=O`, for which the growth with SR leukemia is 6.63% (active); with RPMI-8226 leukemia, 73.5%; in the assay with OVCAR-8 ovarian it was 14.4%; in the assay with OVCAR-5 ovarian, 51%; in the assay with OVCAR-4 ovarian it was 32.5%; in the assay with SK-OV-3 ovarian it was 49.7%. Further, the growth in the assay on IGROV1 ovarian is 33.3%; with OVCAR-3 ovarian, -26.2% (active); in the assay on HS 578T breast, -1.88% (active); in the assay with NCI/ADR-RES ovarian, 48%.
Take `Cn1cc(-c2csc(-c3c[nH]c4ccccc34)n2)c2cnccc21`: the growth in the assay with SR leukemia was -7.21% (active); in the assay with RPMI-8226 leukemia it was -28% (active); in the assay with OVCAR-8 ovarian, 18.2%; with OVCAR-5 ovarian, 75.4%; in the assay with OVCAR-4 ovarian, 14.3%; with SK-OV-3 ovarian, 85.3%. Besides, the growth was 47.3% in the assay on IGROV1 ovarian, -59.8% (active) with OVCAR-3 ovarian, 88.3% with HS 578T breast and 35.9% in the assay with NCI/ADR-RES ovarian.
